# From the supplement of paper PMC8975748
# Structures can show the parent of a compound that is named as a salt. ± gives the standard deviation of the averaged measurements.
# Assays:
# [1] = system: Saccharomyces cerevisiae BY4741 SeMeCo community; experiment: z-score of prototroph abundance vs DMSO median; higher = larger share of this subpopulation than in DMSO controls; details: 10 µM; 24 h; SM minimal medium; subpopulation (auxotrophy): Prototroph
# Method in brief: (§1)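 Cells of a Saccharomyces cerevisiae BY4741 community, carrying four plasmids that each restored one auxotrophy and encoded a distinct fluorescent protein, were pre-grown overnight to OD600 1.0 and diluted to 0.3. A 70 µl volume was added to 384-well plates acoustically predosed with library drugs (10 µM final) and grown 24 h in minimal SM medium. After paraformaldehyde fixation, automated confocal microscopy was used, with single-auxotroph fluorescent strains for thresholds and autofluorescence correction. The abundance of each subpopulation was scored as a z-score against the vehicle-well median.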
# [2] = system: Saccharomyces cerevisiae BY4741 SeMeCo community; experiment: z-score of subpopulation abundance vs DMSO median, subpopulation auxotrophic for M; higher = larger share of this subpopulation than in DMSO controls; details: 10 µM; 24 h; SM minimal medium; subpopulation (auxotrophy): M
# Method in brief: as §1
# [3] = system: Saccharomyces cerevisiae BY4741 SeMeCo community; experiment: z-score of subpopulation abundance vs DMSO median, subpopulation auxotrophic for L; higher = larger share of this subpopulation than in DMSO controls; details: 10 µM; 24 h; SM minimal medium; subpopulation (auxotrophy): L
# Method in brief: as §1
# [4] = system: Saccharomyces cerevisiae BY4741 SeMeCo community; experiment: z-score of subpopulation abundance vs DMSO median, subpopulation auxotrophic for U; higher = larger share of this subpopulation than in DMSO controls; details: 10 µM; 24 h; SM minimal medium; subpopulation (auxotrophy): U
# Method in brief: as §1
# [5] = system: Saccharomyces cerevisiae BY4741 SeMeCo community; experiment: z-score of subpopulation abundance vs DMSO median, subpopulation auxotrophic for H; higher = larger share of this subpopulation than in DMSO controls; details: 10 µM; 24 h; SM minimal medium; subpopulation (auxotrophy): H
# Method in brief: as §1
# [6] = system: Saccharomyces cerevisiae BY4741 SeMeCo community; experiment: z-score of subpopulation abundance vs DMSO median, subpopulation auxotrophic for LM; higher = larger share of this subpopulation than in DMSO controls; details: 10 µM; 24 h; SM minimal medium; subpopulation (auxotrophy): LM
# Method in brief: as §1
# [7] = system: Saccharomyces cerevisiae BY4741 SeMeCo community; experiment: z-score of subpopulation abundance vs DMSO median, subpopulation auxotrophic for HM; higher = larger share of this subpopulation than in DMSO controls; details: 10 µM; 24 h; SM minimal medium; subpopulation (auxotrophy): HM
# Method in brief: as §1
# [8] = system: Saccharomyces cerevisiae BY4741 SeMeCo community; experiment: z-score of subpopulation abundance vs DMSO median, subpopulation auxotrophic for HU; higher = larger share of this subpopulation than in DMSO controls; details: 10 µM; 24 h; SM minimal medium; subpopulation (auxotrophy): HU
# Method in brief: as §1
# [9] = system: Saccharomyces cerevisiae BY4741 SeMeCo community; experiment: z-score of subpopulation abundance vs DMSO median, subpopulation auxotrophic for UM; higher = larger share of this subpopulation than in DMSO controls; details: 10 µM; 24 h; SM minimal medium; subpopulation (auxotrophy): UM
# Method in brief: as §1
# [10] = system: Saccharomyces cerevisiae BY4741 SeMeCo community; experiment: z-score of subpopulation abundance vs DMSO median, subpopulation auxotrophic for HL; higher = larger share of this subpopulation than in DMSO controls; details: 10 µM; 24 h; SM minimal medium; subpopulation (auxotrophy): HL
# Method in brief: as §1
# [11] = system: Saccharomyces cerevisiae BY4741 SeMeCo community; experiment: z-score of subpopulation abundance vs DMSO median, subpopulation auxotrophic for HLU; higher = larger share of this subpopulation than in DMSO controls; details: 10 µM; 24 h; SM minimal medium; subpopulation (auxotrophy): HLU
# Method in brief: as §1
# [12] = system: Saccharomyces cerevisiae BY4741 SeMeCo community; experiment: z-score of subpopulation abundance vs DMSO median, subpopulation auxotrophic for HLM; higher = larger share of this subpopulation than in DMSO controls; details: 10 µM; 24 h; SM minimal medium; subpopulation (auxotrophy): HLM
# Method in brief: as §1
# [13] = system: Saccharomyces cerevisiae BY4741 SeMeCo community; experiment: z-score of subpopulation abundance vs DMSO median, subpopulation auxotrophic for HUM; higher = larger share of this subpopulation than in DMSO controls; details: 10 µM; 24 h; SM minimal medium; subpopulation (auxotrophy): HUM
# Method in brief: as §1
# [14] = system: Saccharomyces cerevisiae BY4741 SeMeCo community; experiment: z-score of subpopulation abundance vs DMSO median, subpopulation auxotrophic for LUM; higher = larger share of this subpopulation than in DMSO controls; details: 10 µM; 24 h; SM minimal medium; subpopulation (auxotrophy): LUM
# Method in brief: as §1
# [15] = system: Saccharomyces cerevisiae BY4741 SeMeCo community; experiment: z-score of subpopulation abundance vs DMSO median, subpopulation auxotrophic for HLUM; higher = larger share of this subpopulation than in DMSO controls; details: 10 µM; 24 h; SM minimal medium; subpopulation (auxotrophy): HLUM
# Method in brief: as §1
# [16] = system: Saccharomyces cerevisiae BY4741 SeMeCo community; experiment: mean cell size (pixel area) (pixels); higher = larger cells; details: 10 µM; 24 h; SM minimal medium
# Method in brief: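 In this assay, mean cell pixel area per well was obtained from automated confocal images of paraformaldehyde-fixed yeast analysed in Harmony. The cells were a Saccharomyces cerevisiae BY4741 community with four plasmids, each complementing one auxotrophy and carrying a fluorescent marker, grown for 24 h in SM medium with drug at a final 10 µM in 384-well plates. Values are averaged across 3 replicates. Same SeMeCo high-content imaging drug screen: Selleck FDA-approved drugs at 10 µM, 24 h in SM medium, 384-well plates, 3 replicates.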
SMILES,z-score of prototroph abundance [1],z-score of subpopulation abundance [2],z-score of subpopulation abundance [3],z-score of subpopulation abundance [4],z-score of subpopulation abundance [5],z-score of subpopulation abundance [6],z-score of subpopulation abundance [7],z-score of subpopulation abundance [8],z-score of subpopulation abundance [9],z-score of subpopulation abundance [10],z-score of subpopulation abundance [11],z-score of subpopulation abundance [12],z-score of subpopulation abundance [13],z-score of subpopulation abundance [14],z-score of subpopulation abundance [15],mean cell size [16]
Cc1cccc(Nc2ccccc2C(=O)O)c1C [Mefenamic Acid],0.48,0.15,0.31,-0.58,-0.41,0.12,-0.11,0.29,-0.74,0.24,-0.38,-0.42,-0.64,-0.45,-0.2,–
C=C[C@H]1CN2CC[C@H]1C[C@H]2[C@H](O)c1ccnc2ccc(OC)cc12 [Quinine HCl Dihydrate],-0.12,0.59,-0.67,0.16,0.07,–,-0.08,0.2,1.09,-0.28,-0.42,0.48,0.21,0.52,0.6,–
CO/N=C(\C(=O)N[C@@H]1C(=O)N2C(C(=O)O)=C(CSc3nc(C)c(CC(=O)O)s3)CS[C@H]12)c1csc(N)n1 [Cefodizime Sodium],0.26,-0.97,-0.39,0.88,-0.25,-1.04,-0.46,0.66,0.34,-0.84,-1.16,-1.07,–,-0.74,-0.81,12.4 ± 0.13
CC(=O)[C@H]1CC[C@H]2[C@@H]3CCC4=CC(=O)CC[C@]4(C)[C@H]3CC[C@]12C [Progesterone],0.96,0.64,-1.51,-0.24,-1.35,–,-0.71,-0.6,0.01,-0.85,-1.13,-0.24,-0.62,-0.61,–,12.5 ± 0.23
COC(=O)C1=C(C)NC(C)=C(C(=O)OC2CCCN(Cc3ccccc3)C2)C1c1cccc([N+](=O)[O-])c1 (stereo not drawn) [Benidipine HCl],–,0.13,1.12,-1.06,0.92,1.8,0.86,-0.01,-0.42,1.55,0.26,0.06,0.12,0.29,–,12.4 ± 0.23
CCCN[C@H]1CCc2nc(N)sc2C1 [Pramipexole 2HCl Monohydrate],0.72,0.15,-0.36,-0.54,-0.51,-1.2,-0.39,–,-0.95,-0.02,-0.47,-0.59,–,–,-0.69,12.56 ± 0.054
CCCCC(=O)O[C@H]1CC[C@H]2[C@@H]3CCc4cc(O)ccc4[C@H]3CC[C@]12C [Estradiol valerate],–,0.23,-0.51,0.05,-0.49,-0.71,–,–,0,-0.58,0.43,-0.87,0.19,-0.45,-0.75,12.4 ± 0.22
